CHX counter: counter-screen for Shiga toxin inhibitors: cycloheximide protein synthesis inhibition; 300,000 tested, 12% active; cell reporter, cycloheximide protein synthesis inhibition counterscreen; AID 2314; max response, %; in the data active = max response mostly above about 13%, no sharp cut-off; inactive = mostly below about 14%; note: read at 38.3 µM for the half of the compounds with a filed dose; 0% is about no effect
Giardia FBPA inh-1: inhibitors of Giardia lamblia fructose-1,6-bisphosphate aldolase. 290,000 tested, 0.71% active. Potency, µM (highest dose often 59.6 µM), inactives show at the top dose activity, negative = inhibition, usual class: inhibitors. purified Giardia FBPA; note: potency is the fitted concentration of half-maximal effect; % is set by controls: 0 for no effect and ±100 for the full control effect; nearly all actives have a fitted effect of over 55% in size
Target sequence (A8B2U2 whole entry, looked up): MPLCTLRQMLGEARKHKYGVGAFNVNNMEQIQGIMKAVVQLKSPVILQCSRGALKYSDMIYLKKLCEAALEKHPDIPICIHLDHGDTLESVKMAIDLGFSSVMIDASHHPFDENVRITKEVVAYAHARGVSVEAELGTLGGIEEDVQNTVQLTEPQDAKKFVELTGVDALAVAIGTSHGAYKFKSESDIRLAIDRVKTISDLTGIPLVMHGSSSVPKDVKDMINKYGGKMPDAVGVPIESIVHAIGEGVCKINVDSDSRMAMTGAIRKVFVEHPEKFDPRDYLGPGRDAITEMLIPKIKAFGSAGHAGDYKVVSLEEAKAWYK
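Giardia FBPA (40 nM reagent) was preincubated 10 min at RT with compound (up to 57.5 uM final), then substrate plus GAPDH/TPI/NAD/arsenate coupling system with diaphorase/resazurin was added; resorufin fluorescence (525/598 nm) was read after 20 min.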
RE007 growth inh: less growth of the S. pombe RE007 Vpr strain | S. pombe RE007 Vpr strain, BacTiter-Glo ATP luminescence, 24 h | Potency, µM (doses to about 92.2 µM), for the others: at the top dose activity change, negative = less growth, most hits filed as inhibitors | 360,000 tested, 0.21% active; active = well fitted falling curve with a large enough effect; inconclusive = small, poorly fitted or top-dose-only effect; inactive = no such curve, though single readings can be large or run the other way; note: potency is the fitted concentration of half-maximal effect; % is set by controls: 0 for no effect and ±100 for the full control effect; nearly all actives have a fitted effect of over 50% in size
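Fission yeast RE007 carrying one integrated HIV-1 vpr copy, seeded at OD 0.01 in PMG+AL medium with 23 nL pinned compound. Grown 24 h at 30 degrees; viability read by BacTiter-Glo luminescence after 5 min.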
LmPK inh: LmPK (Leishmania mexicana) enzyme inhibition | Q27686 | purified LmPK, Kinase-Glo ATP luminescence, 1 h | Potency, µM (titrated, usually from 57.5 µM), for the others: at the top dose activity change, negative = inhibition, hits mostly inhibitors | 290,000 tested, 0.37% active | AID 1721; note: potency is the fitted concentration of half-maximal effect; % is set by controls: 0 for no effect and ±100 for the full control effect
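qHTS format; LmPK 0.1 nM; substrates PEP 0.5 mM and ADP 0.1 mM. One-hour room-temperature incubation, then coupled luciferase luminescence; 0.5 nM enzyme wells mark activation.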
TbPYK inhibitor: T. brucei pyruvate kinase inhibition; Q57TT1; Potency, µM (series often up to 76.8 µM), inactives show at the highest dose activity, negative = inhibition, hits mostly inhibitors; 410,000 tested, 0.12% active; AID 624173; TbPYK enzyme, Kinase-Glo Plus ATP luminescence, 45 min; note: potency is the fitted concentration of half-maximal effect; % is set by controls: 0 for no effect and ±100 for the full control effect; nearly all actives have a fitted effect of over 50% in size
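T. brucei PYK with substrate was exposed to pin-transferred compounds across a concentration series, then started with 130 uM ADP (final). After 45 min at room temperature, Kinase-Glo Plus luminescence was read, normalized and curve-fitted.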
Shiga toxin inh: blocks Shiga toxin action in Vero cells; inhibition, % at 38.7 µM; AID 2315; 290,000 tested, 9.2% active; Vero cells, Shiga toxin protein synthesis inhibition reporter; in the data active = inhibition mostly above about 28%, no sharp cut-off; inactive = mostly below about 43%; note: 0% is about no effect
LmPK inh confirm: Confirms inhibition of Leishmania mexicana pyruvate kinase | shares compounds with LmPK inh | purified LmPK, Kinase-Glo ATP luminescence, 1 h | Potency, µM (titrated, usually from 57.5 µM), for inactives: at the top dose activity change, negative = inhibition, actives largely listed as inhibitors | 150 tested, 40% active | AID 2559;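 active = compounds giving a full or partial concentration-response curve, as inhibitors or activators; inconclusive = weak, top-dose-only or unclear curve responses; inactive = no response at any tested dose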
Giardia growth: blocks growth of Giardia lamblia trophozoites; shares compounds with Giardia FBPA inh-1; Potency, µM (highest dose often 57.5 µM), for the others: at the highest dose activity change, negative = inhibition, hits mostly inhibitors; 1,500 tested, 5% active; Giardia lamblia trophozoite growth inhibition;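 note: potency is the fitted concentration of half-maximal effect; trophozoites exposed to compound for 48 h at 37 °C; % is set by controls: 0 for no effect and ±100 for the full control effect; nearly all actives have a fitted effect of over 70% in size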
Mammalian tox: toxic to mammalian cells in Giardia aldolase counter-screen. shares compounds with Giardia FBPA inh-1. AID 2786. Potency, µM (doses to about 57.5 µM), for the others: at the highest dose viability change, negative = toxicity, most hits filed as inhibitors. mammalian cell viability counter-screen, qHTS. 1,500 tested, 4% active;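 note: Chinese hamster ovary cells used as mammalian cytotoxicity surrogate; viability measured as cellular ATP by luminescence; potency is the fitted concentration of half-maximal effect; compound exposure lasted 48 h before reading; % is set by controls: 0 for no effect and ±100 for the full control effect; nearly all actives have a fitted effect of over 60% in size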
Giardia FBPA inh-2: confirmation of Giardia fructose-bisphosphate aldolase inhibitors. shares compounds with Giardia FBPA inh-1. purified Giardia aldolase enzyme activity, qHTS. Potency, µM (titrated, usually from 57.5 µM), inactives show top-dose activity change, negative = inhibition, usual class: inhibitors. 1,500 tested, 5% active. AID 2787; note: potency is the fitted concentration of half-maximal effect; % is set by controls: 0 for no effect and ±100 for the full control effect; nearly all actives have a fitted effect of over 45% in size
Rabbit FBPA inh: blocks rabbit muscle aldolase in Giardia aldolase selectivity test | shares compounds with Giardia FBPA inh-1 | Rabbit muscle FBPA enzyme inhibition, selectivity counter-screen | Potency, µM (top dose mostly 57.5 µM), for the others: at the top dose activity, negative = inhibition, actives largely listed as inhibitors | 1,500 tested, 4% active; note: potency is the fitted concentration of half-maximal effect; % is set by controls: 0 for no effect and ±100 for the full control effect; nearly all actives have a fitted effect of over 60% in size
GAPDH coupling: GAPDH inhibition flagged for Giardia aldolase hits; shares compounds with Giardia FBPA inh-1; Potency, µM (highest dose often 57.5 µM), inactives show at the top dose activity change, negative = inhibition, actives largely listed as inhibitors; 1,500 tested, 6% active; GAPDH coupling enzyme counterscreen, biochemical, qHTS; note: potency is the fitted concentration of half-maximal effect; % is set by controls: 0 for no effect and ±100 for the full control effect; nearly all actives have a fitted effect of over 55% in size
* hit, by the source's call; ? = inconclusive; . = no result given. This excerpt belongs to a sample that is enriched for hits. Unless noted, calls come from the whole dose curve; as a rule, active = well fitted curve in the direction sought with a large enough effect; inconclusive = small, poorly fitted or top-dose-only effect, or another doubt; inactive = no such curve, though single readings can be large; an effect the other way counts as inactive or inconclusive.

SMILES	CHX counter	Giardia FBPA inh-1	RE007 growth inh	LmPK inh	TbPYK inhibitor	Shiga toxin inh	LmPK inh confirm	others
COC(=O)C/C=C/[C@@H](C)[C@@H](Cc1ccccc1Br)OC	.	-8%	.	.	.	.	.
O=C1C=CC(=O)N1CCCCCCN1C(=O)C=CC1=O	-9	-2%	8.9µM*	?	10µM*	-19	?
CCOC(=O)c1ccc(NC(=O)Nc2ccc3c4c(cccc24)C(=O)N3CC)cc1	-1	-15%	3%	2%	-12%	-33	2%
CC[n+]1c(C)sc2sc3ccccc3c21	1	?	.	2.8µM*	.	11	4.6µM*
O=C(N/N=C/C=C\c1ccccc1[N+](=O)[O-])c1ccco1	12	0%	-1%	6%	-1%	-2	.
Cc1ccc(C)c(OCC(=O)N/N=C\c2cccn2C)c1	17	0%	-9%	0%	-9%	39	.
C=CCC1(CC=C)CCCN1C(=O)c1ccc2oc(CCCC)nc2c1	.	.	18%	.	4%	.	.
Cc1ccc(C(=O)O/N=C(\N)c2ccccc2)c(Cl)c1	36*	-5%	?	4.5µM*	?	16	18µM*
Cc1ccc(S(=O)(=O)/N=C2/C=C(Sc3ncn[nH]3)C(=O)c3ccccc32)cc1	33*	0.45µM*	?	7.1µM*	7.9µM*	51	4.6µM*	Giardia growth=7.1µM*;Mammalian tox=20µM*;Giardia FBPA inh-2=2.5µM*;Rabbit FBPA inh=10µM*;GAPDH coupling=3.2µM*
O=C(c1ccccc1)c1cc2ccc(O)cc2oc1=O	21*	14%	?	3.5µM*	?	36	7.3µM*
COc1ccc(CCNC(=O)C2COc3ccccc3C2)cc1OC (stereo not given)	.	.	.	.	20%	.	.
O=C1C(Cl)=C(NC(=O)c2ccccc2)C(=O)C(Cl)=C1NC(=O)c1ccccc1	18*	5.6µM*	3%	1.1µM*	?	60	?	Giardia growth=-12%;Mammalian tox=?;Giardia FBPA inh-2=0.79µM*;Rabbit FBPA inh=3.5µM*;GAPDH coupling=1.4µM*
CC1=NN(c2nc3ccccc3[nH]2)C(=O)/C1=C/N(C)C	-5	16µM*	7.9µM*	14µM*	?	2	7.3µM*	Giardia growth=40µM*;Mammalian tox=4.5µM*;Giardia FBPA inh-2=3%;Rabbit FBPA inh=-1%;GAPDH coupling=-14%
Cc1ccsc1C(=O)Nc1nc2ccccc2[nH]1	28*	-9%	?	2.8µM*	?	75*	21µM*
O=C(Nc1ccc2c(c1)OCCO2)c1oc2ccccc2c1NC(=O)C1CC1	3	-15%	-5%	0%	2%	17	.
COc1cccc(-c2nnc3n2N=C(c2c(OC)cccc2OC)CS3)c1OC	-5	3%	.	.	.	-4	.
CCOc1ccc(NC(=O)Nc2ccccc2C(N)=O)cc1	29*	2%	?	3.2µM*	-15%	46*	10µM*
